Assay [1] is described as follows: qHTS assay to identify small molecule antagonists of the estrogen related receptor (ERR) signaling pathway from Tox21 library - cell viability counter screen (AID 1224834). Also: nearly all actives have a fitted effect of over 30% in size. The method, boiled down:
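ERR cells, 2,000/well; 6 h settle at 37 C/5% CO2; pin-tool compound transfer in DMSO; 17.5 h at 37 C; CellTiter-Fluor, 30 min; fluorescence intensity.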

In assay [2] the target is Luciferin 4-monooxygenase (Photinus pyralis) (UniProt P08659). Description: qHTS assay to identify small molecule inhibitors of firefly luciferase (AID 1224835). Also: nearly all actives have a fitted effect of over 25% in size. Also: potency is read from the fitted curve at half-maximal effect. In outline: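 Biochemical qHTS: compounds run as interplate titrations against purified firefly enzyme, with D-luciferin and ATP each at its KM concentration. Light output recorded by CCD imaging.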
Assay [3] in a line: qHTS assay to identify small molecule agonists of the constitutive androstane receptor (CAR) signaling pathway - cell viability counter screen (AID 1224836). Also: series mostly up to about 92 µM; nearly all actives have a fitted effect of over 45% in size. In outline: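 HepG2-CYP2B6-hCAR, 2500 cells/well, 4 h pre-incubation; cpd 15 conc + PK11195 0.75 uM final; 23 h, 37 C/5% CO2; CellTiter-Fluor, fluorescence.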
On the technique in general: qHTS replaces the single test concentration by a dilution series.

A short description of assay [4]: qHTS assay to identify small molecule antagonists of the constitutive androstane receptor (CAR) signaling pathway - cell viability counter screen (AID 1224837). Also: series mostly up to about 92 µM; nearly all actives have a fitted effect of over 45% in size. The method, boiled down:
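Viability was measured with CellTiter-Fluor in a HepG2 line carrying stably transfected hCAR and a CYP2B6-2.2kb construct. Cells were exposed for 23 hr at 37 C to 15 compound concentrations with 50 nM CITCO as agonist.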

For assay [5], the target named is Nuclear receptor subfamily 1 group I member 3 (Homo sapiens) (UniProt Q14994). The experiment in a line: qHTS assay to identify small molecule antagonists of the constitutive androstane receptor (CAR) signaling pathway (AID 1224838).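 Also: HepG2 cells stably expressing hCAR with CYP2B6 luciferase reporter stimulated by CITCO; nearly all actives have a fitted effect of over 40% in size.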 In outline:
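Antagonist mode used CITCO at a final 50 nM to activate CAR in human hepatoma HepG2 cells carrying stable hCAR and a 2.2 kb CYP2B6 promoter-luciferase construct. Compounds were tested at 15 concentrations over 24 h, with luminescence as the end point.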

Assay [6] shares this target. Description: qHTS assay to identify small molecule agonists of the constitutive androstane receptor (CAR) signaling pathway (AID 1224839). Also: nearly all actives have a fitted effect of over 15% in size. Also: potency is read from the fitted curve at half-maximal effect. The method, boiled down:
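HepG2-CYP2B6-hCAR cells, 2500/well, 4 h pre-incubation; compounds 15 conc.; PK11195 0.75 uM final; 24 h, 37 C/5% CO2; ONE-Glo luciferase read.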

A short description of assay [7]: qHTS assay to identify small molecule antagonists of the estrogen related receptor signaling pathway with the pleiotropic PPARgamma coactivator (PGC) from Tox21 10K library - cell viability counter screen (AID 1224840; active = well fitted cell-killing curve with a large enough effect in the repeat runs, not every such curve was filed as active; also: nearly all actives have a fitted effect of over 40% in size). The method, boiled down:
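Multiplexed viability counter screen in the PGC/ERR cell line: cells treated with DMSO-dissolved compounds for 17.5 hours at 37 C, then viability measured as CellTiter-Fluor fluorescence.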

In assay [8] the target is Thyrotropin receptor (Homo sapiens) (UniProt P16473). Description: qHTS assay to identify small molecule agonists of the thyroid stimulating hormone receptor (TSHR) signaling pathway (AID 1224843; calls by dose curve; also: nearly all actives have a fitted effect of over 45% in size; also: potency is read from the fitted curve at half-maximal effect). The method, boiled down:
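Agonist-mode screen: TSHR HEK293 cells received test chemicals for half an hour at room temperature, then HTRF cAMP detection reagents for one hour prior to fluorescence measurement. Each chemical ran as a 15-concentration series, triplicated.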

The nature of assay [9]: qHTS assay to identify small molecule antagonists of the estrogen related receptor signaling pathway with the pleiotropic PPARgamma coactivator (PGC) from Tox21 10K library (AID 1224841; call rule not given here; also: series mostly up to about 92 µM; actives are mostly falling curves and most rising ones were filed inactive; nearly all actives have a fitted effect of over 50% in size). The method, boiled down: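 Steps: plate 2,000 PGC/ERR cells per well; incubate 6 h at 37 C with 5% CO2; transfer compounds from DMSO stocks by pin tool; incubate 18 h at 37 C; add One-Glo; measure luminescence 30 min later.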

The nature of assay [10]: qHTS assay to identify small molecule agonists of the estrogen related receptor signaling pathway with the pleiotropic PPARgamma coactivator (PGC) from Tox21 10K library (AID 1224842). Also: nearly all actives have a fitted effect of over 15% in size. In outline:
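PGC/ERR reporter cell line, 2,000 cells per well, incubated 6 h at 37 C before 23 nL compound in DMSO was added. After 18 h at 37 C, One-Glo luminescence read following 30 min at room temperature.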

“And” between values parts separate entries of the source, which are not always exact repeats. Equal values may be shown once. Records with an inconclusive call do not appear. The source holds several records for some structures; these can differ, active in one and inactive in another. The source made the active and inactive calls. Unless noted, calls follow the shape of the dose curve; as a rule, active = well fitted curve in the direction sought with a large enough effect in the repeat runs; inconclusive = weak or mixed curves; inactive = no such curve, though single readings can be large; an effect the other way counts as inactive or inconclusive.

Sequence of Nuclear receptor subfamily 1 group I member 3 (Homo sapiens) (Q14994 whole entry, looked up): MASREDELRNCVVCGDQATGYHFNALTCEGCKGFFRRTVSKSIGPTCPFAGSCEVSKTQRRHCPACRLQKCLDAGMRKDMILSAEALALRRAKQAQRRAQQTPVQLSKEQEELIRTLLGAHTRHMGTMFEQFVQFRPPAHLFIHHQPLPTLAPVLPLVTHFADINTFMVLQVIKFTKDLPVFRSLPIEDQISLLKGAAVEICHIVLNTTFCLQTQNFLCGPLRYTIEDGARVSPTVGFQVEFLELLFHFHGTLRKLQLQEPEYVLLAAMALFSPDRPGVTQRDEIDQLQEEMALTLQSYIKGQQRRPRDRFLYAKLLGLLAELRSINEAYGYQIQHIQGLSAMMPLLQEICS
Sequence of Thyrotropin receptor (Homo sapiens) (P16473 whole entry, looked up): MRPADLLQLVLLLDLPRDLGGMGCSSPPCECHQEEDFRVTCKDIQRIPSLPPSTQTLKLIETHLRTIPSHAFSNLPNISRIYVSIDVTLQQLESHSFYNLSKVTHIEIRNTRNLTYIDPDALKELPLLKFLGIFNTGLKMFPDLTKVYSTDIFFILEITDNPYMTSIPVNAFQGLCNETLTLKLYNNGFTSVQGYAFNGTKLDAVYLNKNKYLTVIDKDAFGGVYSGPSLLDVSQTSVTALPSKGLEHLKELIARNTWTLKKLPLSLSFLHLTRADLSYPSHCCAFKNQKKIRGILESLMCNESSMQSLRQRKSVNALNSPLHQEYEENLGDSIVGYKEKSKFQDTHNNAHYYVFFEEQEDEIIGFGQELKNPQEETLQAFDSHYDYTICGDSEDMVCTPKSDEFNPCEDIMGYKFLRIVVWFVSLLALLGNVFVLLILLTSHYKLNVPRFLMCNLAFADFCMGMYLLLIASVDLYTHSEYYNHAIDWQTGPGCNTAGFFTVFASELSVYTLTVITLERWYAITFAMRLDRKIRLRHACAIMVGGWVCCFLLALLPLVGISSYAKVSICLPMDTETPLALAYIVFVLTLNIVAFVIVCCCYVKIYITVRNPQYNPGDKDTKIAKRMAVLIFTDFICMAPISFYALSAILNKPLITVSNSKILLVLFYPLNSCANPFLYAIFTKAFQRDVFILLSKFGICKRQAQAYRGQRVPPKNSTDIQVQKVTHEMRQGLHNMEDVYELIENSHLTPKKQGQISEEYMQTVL
Sequence of Luciferin 4-monooxygenase (Photinus pyralis) (P08659 whole entry, looked up): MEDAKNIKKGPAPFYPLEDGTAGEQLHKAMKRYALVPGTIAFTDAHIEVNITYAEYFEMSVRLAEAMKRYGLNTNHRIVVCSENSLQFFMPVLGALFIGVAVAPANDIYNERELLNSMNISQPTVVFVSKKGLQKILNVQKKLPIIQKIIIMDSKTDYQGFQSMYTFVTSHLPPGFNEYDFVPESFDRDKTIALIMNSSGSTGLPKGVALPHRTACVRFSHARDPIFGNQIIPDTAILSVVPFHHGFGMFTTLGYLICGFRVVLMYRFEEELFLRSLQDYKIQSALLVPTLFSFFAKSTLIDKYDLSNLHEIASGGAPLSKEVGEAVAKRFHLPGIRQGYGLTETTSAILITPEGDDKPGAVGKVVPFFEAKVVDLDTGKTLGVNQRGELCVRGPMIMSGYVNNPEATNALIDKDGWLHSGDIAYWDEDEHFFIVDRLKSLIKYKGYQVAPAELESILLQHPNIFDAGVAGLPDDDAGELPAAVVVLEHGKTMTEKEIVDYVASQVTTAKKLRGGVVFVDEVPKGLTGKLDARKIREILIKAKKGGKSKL

Turning to `CCCCCCCCOC(=O)c1ccccc1C(=O)OCCCCCCCC`, the Potency entry in [1], in [2], in assay [3], in assay [4], in assay [5] and in assay [7] was “inactive” each time. Besides, in [8], the Potency result was “inactive”. Besides, in assay [6], the Potency entry was “inactive and 17.2 µM (active)”.
On to `O=C1C=CC(=O)C=C1`, for which the Potency entry in assay [1], in [3], in assay [4], in assay [5], in assay [6] and in [7] was “inactive” in each case. The Potency result in assay [8] was “inactive”. Besides, in assay [2], the Potency was 31.9 µM (active) and 22.4 µM (active).
Regarding `O=C(O)CC[N+](=O)[O-]`, the Potency result in [1], in [2], in assay [3], in [4] and in assay [7] was “inactive” throughout.
On to `CCCCCCOC(=O)c1ccccc1C(=O)OCCCCCC`, for which the Potency result in assay [1], in assay [2], in assay [3], in assay [4], in [5] and in assay [7] was “inactive” each time. Moreover, the Potency entry in assay [8] is “inactive”. Also, the Potency in [6] is 27.9 µM (active) and 30.6 µM (active).
With `CCCCN(CC)c1c([N+](=O)[O-])cc(C(F)(F)F)cc1[N+](=O)[O-]`, the Potency entry in assay [1], in assay [2], in assay [3], in assay [4], in [5] and in [7] was “inactive” in each case. The Potency entry in [9] and in assay [10] was “inactive” throughout. Moreover, the Potency in assay [8] is 8.77 µM (active) and 12.2 µM (active).
Take `Brc1ccc(Oc2cc(Br)c(Br)cc2Br)c(Br)c1`: the Potency entry in [1], in assay [2], in [3], in [4], in assay [7] and in assay [9] was “inactive” throughout. In addition, the Potency result in assay [10] was “inactive”.
Consider `CC(C)c1ccc(CO)cc1`, for which the Potency result in assay [1], in assay [2], in assay [3], in [4], in assay [7] and in [9] was “inactive” in each case. The Potency entry in assay [10] and in assay [8] was “inactive” in each case.
Take `COC(=O)c1sccc1S(=O)(=O)NC(=O)Nc1nc(C)nc(OC)n1`: the Potency result in assay [1], in assay [2], in assay [3], in assay [4], in [5] and in assay [6] was “inactive” each time. The Potency result in assay [7] and in assay [8] was “inactive” in each case.
With `CNC(=O)N(C)c1nnc(C(C)(C)C)s1`, the Potency entry in assay [1], in assay [2], in [3], in assay [4], in assay [5] and in assay [6] was “inactive” throughout. The Potency result in assay [7] and in assay [8] was “inactive” each time.
As to `CCOc1cc(C=O)ccc1O`, the Potency result in assay [1], in assay [2], in assay [3], in assay [4], in assay [5] and in assay [6] was “inactive” in each case. The Potency result in assay [7] and in assay [8] was “inactive” throughout.
For the compound `OCC(O)CO`, the Potency result in assay [1], in [2], in assay [3], in assay [4], in assay [7] and in assay [9] was “inactive” throughout. The Potency result in [10] and in [8] was “inactive” throughout.
For the compound `CC1(C)C(C=C(Cl)Cl)C1C(=O)OC(C#N)c1cccc(Oc2ccccc2)c1` (configuration not stated), the Potency entry in [1], in assay [2], in [3], in assay [4], in [5] and in assay [7] was “inactive” throughout. Moreover, the Potency result in [8] was “inactive”.
For the compound `C=CCc1ccc(OC)cc1`, the Potency result in [1], in assay [2], in assay [3], in assay [4], in assay [5] and in assay [6] was “inactive” each time. Further, the Potency result in [7] and in [8] was “inactive” each time.
Turning to `N#CC(Br)Br`, the Potency result in [1], in assay [2], in [3], in [4], in assay [5] and in [6] was “inactive” throughout. The Potency entry in assay [7] and in [8] was “inactive” in each case.
On to `CC(C)N(C(=O)SCC(Cl)=C(Cl)Cl)C(C)C`, for which the Potency result in assay [1], in assay [2], in assay [3], in [4], in assay [5] and in [6] was “inactive” in each case. In addition, the Potency result in assay [7] was “inactive”. In [8], the Potency is 30.2 µM (active) and 15.4 µM (active).
On to `O=C(NC(=O)c1c(F)cccc1F)Nc1ccc(Cl)cc1`, for which the Potency entry in assay [1], in [2], in assay [3], in assay [4], in [5] and in assay [7] was “inactive” in each case. Further, in [8], the Potency entry is “inactive”. For the same compound, the Potency result in [6] is “inactive and 1.22 µM (active)”.
As for `CCCCC(CC)COC(=O)c1ccc(C(=O)OCC(CC)CCCC)c(C(=O)OCC(CC)CCCC)c1` (configuration not stated), the Potency entry in assay [1], in [2], in [3], in assay [4], in assay [5] and in [6] was “inactive” each time. The Potency entry in assay [7] and in assay [8] was “inactive” in each case.

(Values after PubChem BioAssay (Tox21).)
